Assay results taken from the supplement of paper PMC3334620.
The full ranking holds about 33,000 sequences; the median of “E-score (-0.5 to 0.5)” is about -0.012, and the highest 2% start at about 0.27. For the sample, the highest values were picked, then their nearest neighbours and some sequences at random.

molecular target: T1, Vhr1 (UniProt P40522); assay: PBM E-score (8-mer binding enrichment) (E-score (-0.5 to 0.5)); higher = stronger / more preferred TF binding; settings: protein concentration: 200 nM; construct: GST-full length
T1 sequence: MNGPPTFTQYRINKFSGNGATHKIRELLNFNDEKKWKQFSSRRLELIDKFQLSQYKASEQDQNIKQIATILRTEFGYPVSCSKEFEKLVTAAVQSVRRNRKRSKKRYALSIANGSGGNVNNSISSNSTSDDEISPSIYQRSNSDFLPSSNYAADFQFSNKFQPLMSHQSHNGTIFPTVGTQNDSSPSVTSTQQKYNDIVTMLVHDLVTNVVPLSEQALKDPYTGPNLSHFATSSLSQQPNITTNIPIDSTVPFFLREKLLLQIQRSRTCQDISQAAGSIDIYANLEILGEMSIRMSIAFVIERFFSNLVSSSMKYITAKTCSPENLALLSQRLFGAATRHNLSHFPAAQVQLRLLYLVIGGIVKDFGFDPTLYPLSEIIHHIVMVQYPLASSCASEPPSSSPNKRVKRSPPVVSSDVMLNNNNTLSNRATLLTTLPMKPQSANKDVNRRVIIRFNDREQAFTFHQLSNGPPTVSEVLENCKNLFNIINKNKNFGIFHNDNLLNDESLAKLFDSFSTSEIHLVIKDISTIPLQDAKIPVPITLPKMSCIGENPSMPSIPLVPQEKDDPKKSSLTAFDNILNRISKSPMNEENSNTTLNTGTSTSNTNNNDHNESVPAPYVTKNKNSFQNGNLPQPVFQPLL
Procedure, shortened: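 GST-tagged yeast TFs (full-length or DNA-binding domain) were made by PURExpress in vitro transcription/translation and applied at about 100-200 nM to universal all-10-mer Agilent arrays. The arrays were made double-stranded by primer extension, on fresh or once-stripped slides. Bound protein was detected with fluorescent anti-GST, and scans were normalised with masliner. Each ungapped eight-base word, pooled with its reverse complement, received an E-score (modified Wilcoxon-Mann-Whitney statistic) from the Universal PBM Analysis Suite.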

Sequence | PBM E-score
CGGAGGAC | 0.00537
AGCAACTG | 0.00583
AAAGAATG | 0.0281
ATACTGTC | 0.137
ATCACTGC | 0.289
CCTGCACA | -0.0959
CCGACTCC | 0.45
AATGTGGT | 0.115
CGACTAAA | 0.0758
CCTCACCA | -0.00516
ACTTCTTC | -0.00857
CCGGCCGC | -0.048
GCCGCGGC | 0.237
GATATCGA | -0.0237
ACGGTCAT | 0.156
CGCGCGCG | 0.286
CCACACAG | 0.165
GTCATGAC | 0.31
AGTCGGAA | 0.293
GCGACCCC | 0.0605
CGAATCTC | -0.0376
TGCCACAA | 0.0692
GGAGGGGA | 0.219

Sequence | PBM E-score
AAATCAGA | 0.0175
GGCGGGGA | 0.409
ACCCAGGA | -0.00244
ATAGTGTC | 0.13
ACGACTTA | -0.0824
CAGTGTGA | 0.285
ACTAGAGT | 0.0036
AGCTCTAA | -0.127
GGGAGTAA | 0.0449
ATCATTAC | 0.274
GGTTAGAC | -0.00016
CCGGGTGA | 0.208
ATAGTTGA | 0.0409
GATGCTGA | 0.0169
ATCATGAC | 0.335
ACCCTCCT | -0.116
CGAAGTCA | 0.203
CGTCACCA | -0.036
ACAAATCG | 0.0133
GAGTCTCA | 0.256
AGTCTAAG | -0.0818
AGTTTATG | -0.0791
GTTGATTA | 0.239
